These results are taken from PubChem BioAssay AID651650 (Sanford-Burnham Center for Chemical Genomics, 2012).

The target of this test is Neuropilin-1 (Homo sapiens) (UniProt O14786). Description: blockers of CendR peptide binding to NRP-1 – biochemical, FP and AlphaScreen panel, dose response (AID 651650). The settings on record: NRP-1 b1b2 / RPARPAR peptide binding, FP or AlphaScreen; run 1, at 100 µM (top of the series).
Sequence of Neuropilin-1 (Homo sapiens) (O14786 whole entry, looked up): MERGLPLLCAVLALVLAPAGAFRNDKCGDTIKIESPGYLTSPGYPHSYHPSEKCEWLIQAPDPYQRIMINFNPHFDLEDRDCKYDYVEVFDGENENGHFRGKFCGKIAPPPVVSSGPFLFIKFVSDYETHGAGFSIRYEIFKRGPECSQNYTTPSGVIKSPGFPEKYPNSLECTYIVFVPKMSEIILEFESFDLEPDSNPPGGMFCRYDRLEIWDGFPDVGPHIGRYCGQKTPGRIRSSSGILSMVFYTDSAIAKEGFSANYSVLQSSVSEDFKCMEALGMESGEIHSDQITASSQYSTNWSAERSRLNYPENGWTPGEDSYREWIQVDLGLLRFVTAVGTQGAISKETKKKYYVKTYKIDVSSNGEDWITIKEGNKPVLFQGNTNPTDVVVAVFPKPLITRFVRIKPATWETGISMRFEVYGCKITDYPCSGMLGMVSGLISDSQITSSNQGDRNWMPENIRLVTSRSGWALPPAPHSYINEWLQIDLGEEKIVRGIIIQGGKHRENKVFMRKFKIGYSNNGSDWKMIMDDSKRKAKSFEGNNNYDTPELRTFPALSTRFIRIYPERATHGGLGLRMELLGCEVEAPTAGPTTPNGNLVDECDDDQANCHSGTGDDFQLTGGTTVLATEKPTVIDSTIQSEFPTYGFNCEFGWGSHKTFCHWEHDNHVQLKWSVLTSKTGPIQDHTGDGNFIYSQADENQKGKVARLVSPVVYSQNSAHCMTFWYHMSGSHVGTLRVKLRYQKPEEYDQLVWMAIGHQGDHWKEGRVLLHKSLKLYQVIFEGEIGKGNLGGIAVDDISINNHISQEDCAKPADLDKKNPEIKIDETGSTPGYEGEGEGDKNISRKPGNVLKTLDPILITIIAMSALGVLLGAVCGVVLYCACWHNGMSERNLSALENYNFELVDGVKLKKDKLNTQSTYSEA
As to `c1ccc2c(CNc3ccc(CNc4ncn[nH]4)cc3)cccc2c1`, the inhibition was determined as 25.6%.

Regarding `CN(C)/C=C/c1c([N+](=O)[O-])c2ccc(O)cc2n1-c1ccccc1`, the inhibition was 39.4%.

As for `O=C1CCC[C@@H]2Cc3nc4cc5c(cc4cc3[C@@H]3CCN1[C@H]23)OCO5`, the inhibition was 30.9%.

On to `Cc1ccc(Cl)cc1N1CCN(C(=O)c2cccc3c(=O)c(C)c(-c4ccccc4)oc23)CC1`, for which the inhibition came out at 20.7%.

`CCNS(=O)(=O)c1ccc(CCC(=O)O)cc1`: the inhibition was determined as 23.4%.

For `CC(=O)Nc1cc(F)c2c(c1F)Cc1cc(F)ccc1-2`, the inhibition amounted to 64%.

With `O=C1CSC(c2cn(-c3ccccc3)nc2-c2cccs2)N1CC1CCCO1` (configuration not stated), the inhibition came out at 73.3%.

Consider `C=CCC1(CC=C)CCCN1C(=O)c1cc(COc2cccc(OC)c2)on1`, for which the inhibition turned out to be 39.2%.

As for `CCCNC(=S)Nc1cccc(C(F)(F)F)c1`, the inhibition is -8.06%.

For `CCc1ccccc1NC(=O)c1ccccc1N1C(=O)C2C3C=CC(C3)C2C1=O` (configuration not stated), the inhibition stood at 21.3%.

In the case of `Cc1ccc(C(=O)OCC(=O)c2ccc(Cl)s2)s1`, the inhibition came out at 32%.

With `Cc1ccccc1-c1cnc(C(O)c2ccc(F)c(F)c2)[nH]1` (configuration not stated), the inhibition came to 43.1%.

As to `O=S1(=O)CCOC[C@H](Cc2ccccc2)N1Cc1ccccc1F`, the inhibition was found to be 46.5%.

For `CC1(C)S[C@@H]2[C@H](NC(=O)COc3ccccc3)C(=O)N2C1C(=O)OCc1ccccc1` (some centres not stated), the inhibition is 53.2%.

For the compound `Cc1cccc(NC(=O)c2ccc(OCc3c(C)noc3C)cc2)c1`, the inhibition is 93.6%.

As to `O=C(COc1ccc(S(=O)(=O)N2CCCC2)cc1)Nc1ccc2c(c1)OCCO2`, the inhibition was found to be 34%.

Consider `c1ccc2c(c1)CCCN2Cc1nnnn1CC1CCCO1` (configuration not stated), for which the inhibition was 48.9%.

With `CCOC(=O)C1(Cc2cccc(F)c2)CCN(Cc2ccon2)CC1`, the inhibition is 61.1%.

Consider `COc1cccc(NC(=O)CSc2nc(O)c(C)c(=O)n2-c2ccc(C)cc2)c1`, for which the inhibition came out at 84.9%.

For `O=C(c1ccc(-c2cccc(Cl)c2)o1)N1CCN(c2ccc([N+](=O)[O-])cc2)CC1`, the inhibition was found to be 21.7%.

In the case of `Cc1cc2c(cc1C)NC(c1nc3ccccc3[nH]1)C1=C(CC(C)(C)CC1=O)N2` (configuration not stated), the inhibition was found to be 20.6%.

For the compound `Cc1ccccc1Oc1ccc2c(c1)[C@@H]1C[C@H](N(C)C(=O)Nc3cc(Cl)cc(Cl)c3)[C@H]([C@H](C)O)C(=O)N1CC2`, the inhibition amounted to 97.5%.
